# Screens as filed in PubChem.
# CtBP-E1A blk: CtBP/E1A binding inhibition | AlphaScreen GST-E1A/His-CtBP binding, 1536-well; hits give low values | activity change, % (no concentration beside the values) | actives 0.49% (n = 340,000) | AID 651724; in the data active means activity change below about -65%; inconclusive means mostly about -30% to -63%
#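 Protein mix (5X: 125 nM each GST-E1A, His-CtBP) was incubated with pinned compound 2 h at 37 deg C in dark, in 50 mM Tris pH 8.0 buffer with 300 mM NaCl. Glutathione donor and nickel acceptor beads followed; AlphaScreen signal read after 1 h.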
# Six1-Eya2 blk: inhibitors of human Six1/Eya2 interaction; AlphaScreen GST-Six1/His-Eya2 binding, biochemical; hits give low values; activity change, % (concentration not given with the values); actives 0.56% (n = 360,000); in the data active means activity change below about -65%; inconclusive means mostly about -30% to -63%
#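 Compounds are tested against tagged Six1 and Eya2 proteins bridged by glutathione donor and nickel acceptor beads; after a one-hour incubation at 37 °C without light, AlphaScreen emission is recorded.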
# Gal4-VP16 FLuc: counter-screen for ROR gamma inhibitors: Gal4-VP16 reporter; Potency, µM (titrated, usually from 53.6 µM), usual class: inhibitors; actives 3.5% (n = 310,000); Drosophila S2 Gal4-VP16 UAS-luciferase, luminescence, 20 h;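 further: Gal4-VP16 expression switched on by copper sulfate through the metallothionein promoter; nearly all actives have a fitted effect of over 50% in size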
# p53 reactivator: restores transcriptional activity of mutant p53; H1299 p53-A138V BP100-luciferase reporter, luminescence, 24 h; Potency, µM (series often up to 92.2 µM), most hits filed as activators; actives 0.063% (n = 320,000); further: nearly all actives have a fitted effect of over 45% in size
#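 H1299 (p53-null), stable ts p53-A138V + BP100-Luc; 1000 cells/well, Opti-MEM/10% FBS; cpd 4 pt, 1:5; 24 h, 37 deg C, 5% CO2; detection reagent 10 min RT; luminescence.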
# RORg inh: blocks mouse ROR gamma transcriptional activity | P51450 | Drosophila S2 Gal4-RORgamma UAS-luciferase reporter, 20 h | Potency, µM (highest dose often 53.6 µM), actives largely listed as inhibitors | actives 5.4% (n = 310,000); further: nearly all actives have a fitted effect of over 60% in size
# Target sequence (P51450 whole entry, looked up, the tested form may be a part): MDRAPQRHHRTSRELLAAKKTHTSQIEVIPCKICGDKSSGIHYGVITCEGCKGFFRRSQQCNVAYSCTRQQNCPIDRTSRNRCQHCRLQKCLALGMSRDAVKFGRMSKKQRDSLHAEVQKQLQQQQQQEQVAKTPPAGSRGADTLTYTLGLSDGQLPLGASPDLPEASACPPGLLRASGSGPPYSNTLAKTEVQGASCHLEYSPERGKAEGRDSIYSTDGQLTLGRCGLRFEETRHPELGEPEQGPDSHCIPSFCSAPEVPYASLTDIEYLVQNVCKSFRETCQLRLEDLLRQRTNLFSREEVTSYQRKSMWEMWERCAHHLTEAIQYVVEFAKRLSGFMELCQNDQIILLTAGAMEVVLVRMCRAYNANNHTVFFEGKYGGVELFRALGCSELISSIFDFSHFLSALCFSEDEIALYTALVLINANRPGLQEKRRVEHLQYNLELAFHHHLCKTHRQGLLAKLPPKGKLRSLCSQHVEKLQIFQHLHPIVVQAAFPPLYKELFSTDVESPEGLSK
#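 Luminescence from a UAS-regulated Photinus luciferase reporter in stably transfected Drosophila Schneider cells is measured; decreased signal marks ROR gamma inhibition. Fusion expression is induced by 700 uM copper sulfate for 20 hr.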
# Numbers stand for hits; i = inactive; ? = inconclusive; nt = no result shown; [ ] = dose if it differs, or a comment. An excerpt weighted towards active compounds, which were near 5.4% of everything screened. Unless noted, the call rests on the fitted dose curve; in most records, active means well fitted curve in the direction sought with a large enough effect; inconclusive means small, poorly fitted or top-dose-only effect, or another doubt; inactive means no such curve, though single readings can be large; an effect the other way counts as inactive or inconclusive.
SMILES,CtBP-E1A blk,Six1-Eya2 blk,Gal4-VP16 FLuc,p53 reactivator,RORg inh
Cc1cccc(NC(=S)NCc2cccs2)c1,i,i,?,i,6.3µM
Cc1ccc(-c2oc3ccccc3c(=O)c2O)cc1,i,i,12.6µM,i,3.98µM
CCCCn1c(-c2csc(CC)c2)n[nH]c1=S,i,i,?,i,0.79µM
COc1ccc(/C=N/N2C(=O)CSC2=S)cc1,i,i,i,nt,15.8µM
COc1ccc(N2CCN(C(=S)Nc3cccc(OC)c3)CC2)cc1,i,i,i,nt,i[1.91 µM]
Cc1ccc(S(=O)(=O)NCCC(=O)Nc2ccc(Cl)c(Cl)c2)cc1C,nt,i,11.2µM,i,?
Oc1ccc(COCc2ccccc2)c2cccnc12,-98,-90,?,?,0.56µM
CCC(C)c1ccc(NC(=S)NC2CCN(Cc3ccccc3)CC2)cc1 (configuration not stated),i,i,7.1µM,?,7.1µM
C=CCN1C(=O)/C(=C/c2ccc(O)cc2)S/C1=N/c1nccs1,i,i,i,i,i
O=C1CN(C(=O)CNC(=O)c2ccccc2Cl)c2ccccc2N1,i,i,i,i,i
Cc1cc(-c2n[nH]c(=S)n2/N=C/C(Cl)=C/c2ccccc2)n[nH]1,i,i,?,?,8.91µM
O=S(=O)(NC(=S)NC1CCCCC1)c1ccc(Cl)cc1,nt,i,5.6µM,i,2.2µM
O=C(N/N=C/c1cc(Cl)ccc1O)c1ccncc1,-95.5,-91.9,?,i,3.16µM
Cc1ccccc1-c1nc(-c2ccccn2)no1,i,i,7.9µM,i,7.1µM
Cc1nn(-c2ccccc2)c2[nH]c(=O)c(CNc3ccc(N4CCOCC4)cc3)cc12,-69,-70,i,i,i
COc1ccc(N=c2ssnc2Cl)cc1,i,i,?,i,?
CCOc1ccc(Cc2n[nH]c(=S)n2Cc2ccccc2)cc1,nt,i,i,i,4.5µM
CCc1ccc(O)c(N=Cc2ccccc2O)c1,i,i,i,?,12.6µM
COc1ccc(/C=N/n2c(-c3ccc(C)cc3)n[nH]c2=S)cc1OC,nt,i,i,i,3.2µM
COC(=O)c1c(C)[nH]c(C(=O)COC(=O)Cn2cc(C(F)(F)F)ccc2=O)c1C,i,i,nt,i,nt
O=C(NCc1ccc(F)cc1)c1ccccc1OCc1ccccc1,i,i,i,i,i
Cc1cc(Cl)ccc1NC(=S)N1CCN(Cc2ccc3c(c2)OCO3)CC1,i,i,?,i,?
Cc1cc(=O)[nH]c(N/N=C/c2cc(C)n(-c3ccccc3)c2C)n1,i,i,i,?,?
CC(=O)C1=C(C)NC(SCC(=O)c2ccccc2)=C(C#N)C1CC(C)C (configuration not stated),i,i,?,i,11µM
CCCCNC(=S)N(C)/N=C/c1sc(N2CCCCC2)nc1-c1cccs1,nt,nt,i,i,11µM
SMILES,CtBP-E1A blk,Six1-Eya2 blk,Gal4-VP16 FLuc,p53 reactivator,RORg inh
COc1cc(CO)ccc1OCC(=O)N1CCc2ccccc21,i,i,?,i,2.5µM
COc1ccc(/C=C2\CC/C(=C\c3ccc(OC)c(OC)c3)C2=O)cc1OC,i,i,16µM,i,2.2µM
C/C(=N\NC(=O)c1cccs1)C(C)(C)C,i,i,?,?,13µM
CCOc1ccc(C(=O)N/N=C/c2cccc3cccnc23)cc1,-98,-92,2µM,i,0.71µM
COc1ccccc1/C=N/NC(=O)CC(=O)NCc1cccnc1,i,i,i,i,i
O=[N+]([O-])c1ccc(N=Nc2ncc[nH]2)cc1,nt,i,6.31µM,i,7.08µM
COc1cccc(NC(=S)N(CCc2c(C)[nH]c3ccccc23)Cc2cccs2)c1,i,i,?,i,?
Cc1ccc(/C=N/n2c(-c3cccs3)n[nH]c2=S)cc1,i,?,?,i,2µM
O=C(CSc1nnc(-c2ccc(O)cc2)o1)NNC(=O)c1ccncc1,i,i,i,i,i
O=C(N/N=C/c1ccc[nH]1)c1cc2ccccc2cc1O,i,i,?,?,1.12µM
Cc1ccccc1OCCNC(=O)CSc1ccc(C(F)(F)F)cc1[N+](=O)[O-],i,i,i,i,i
CC(C)(C)c1csc(Sc2ncccc2[N+](=O)[O-])n1,nt,i,i,i,i
Cc1cc(NC(=O)CCCSc2nc(-c3ccco3)cc(C(F)(F)F)n2)no1,i,i,i,i,i
COc1ccc(/C=C/c2nc3ccccc3n2C)cc1,i,i,?,i,2µM
Nc1ccc(O)cc1C(=O)OCC(=O)c1ccc(C2CCCCC2)cc1,i,?,?,?,7.08µM
Cc1cc(/C=C2/C(=O)NN(c3ccccc3)C2=O)c(C)n1-c1cccc(O)c1,i,i,16µM,nt,?
COC(=O)c1sccc1N/N=C/c1cccc(Oc2ccccc2)c1,i,i,?,?,i
Cn1cc(C(=O)c2ccccc2)cc1-c1nc2ccccc2n1C,i,i,i,i,i
COc1ccc(C(=O)/C=C2\Sc3ccccc3N2C)cc1,i,i,?,i,?
NS(=O)(=O)c1ccc(N/N=C/C=C/c2ccccc2[N+](=O)[O-])cc1,i,?,?,?,?
COc1cc(SC)ccc1C(=O)N1CCc2ccccc21,i,i,i,i,i[1.91 µM]
Cc1c(C(=O)N2CCOCC2)sc(NC(=O)c2ccc([N+](=O)[O-])cc2)c1C#N,i,?,i,i,i
CCOc1ccc(-c2nnc(-c3ccc(OC)cc3)o2)cc1,i,i,?,i,i
Cc1cc(Cl)ccc1NC(=S)NCCc1ccc(Cl)cc1,i,i,5.01µM,nt,6.31µM
Cc1ccccc1-c1nc(-c2cccnc2)no1,i,i,i,i,i
SMILES,CtBP-E1A blk,Six1-Eya2 blk,Gal4-VP16 FLuc,p53 reactivator,RORg inh
CCC1CCCCN1C(=O)c1ccc(OC2CCN(C(=O)CCOC)CC2)cc1 (configuration not stated),i,i,i,i,i
COc1ccc(C(=O)N2CCC3(CCN(Cc4ccccc4)CC3)CC2)cc1,nt,nt,i,nt,i
C/C(=N\NC(=O)c1cc(-c2cccs2)nc2ccccc12)c1ccccn1,-86,-82,0.56µM,i,0.1µM
COC(=O)N/N=C/c1ccc(-c2cccc(Cl)c2)o1,i,i,i,i,i
O=C(CSc1nc2ccccc2n1CCc1ccccc1)c1ccc(O)c(O)c1,i,?,?,i,7.94µM
O=C(N/N=C/c1ccc[nH]1)c1cccnc1,i,i,i,i,?
FC(F)(F)c1ccc(NC(=S)NCc2ccccc2)cc1,i,i,?,i,4.47µM
O=C(NC(=S)Nc1ccc(Cl)cc1)c1cncc(Br)c1,i,i,nt,nt,nt
